The list is not random: actives were taken first. Their share in the collection is about 3.8%.
DSG3 Ab inh: inhibitors of pemphigus antibody binding to human desmoglein-3 | P32926 | DSG3-coupled beads, scFv-anti-DSG3-GFP binding, flow cytometry; active compounds read low | binding (percent of control), % at 10 µM | 0.48% of 310,000 active | AID 588358;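 active means binding more than 3 SD below its plate's average and above zero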;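 further: hits lower antibody fragment binding to DSG3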
PAFAH1B3 FP inh: blocks human PAF acetylhydrolase 1B catalytic subunit 3; Q15102; recombinant PAFAH1B3, FP-rhodamine probe, fluorescence polarization; inhibition, % at 3.39 µM; 0.28% of 340,000 active;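 active means inhibition above the screen-wide average of all tested compounds plus 3 SD, cut at about 25% in these data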;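 further: 0% = enzyme with DMSO only and 100% = wells lacking PAFAH1B3 protein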
PAFAH2 FP inh: inhibitors of human PAFAH2; Q99487; recombinant PAFAH2, FP-rhodamine activity probe, fluorescence polarization; inhibition, % at 3.39 µM; 0.99% of 340,000 active;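 active means inhibition above the mean over all tested compounds plus 3 SD, cut at about 30% in these data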;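 further: inhibitors block probe labeling of enzyme so polarization drops; 0% = enzyme with DMSO and 100% = wells lacking PAFAH2 protein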
pPAFAH FP inh: inhibitors of human plasma PAF acetylhydrolase (pPAFAH); recombinant pPAFAH, FP-rhodamine probe fluorescence polarization; 1.5% of 330,000 active; AID 463082; inhibition, % at 3.39 µM;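 active means inhibition above the mean inhibition across the screen plus 3 SD, cut at about 25% in these data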;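 further: inhibitors block binding of the rhodamine activity-based probe so polarization drops; 0% = enzyme with DMSO and 100% = wells lacking pPAFAH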
Target sequence (Q13093 whole entry, looked up): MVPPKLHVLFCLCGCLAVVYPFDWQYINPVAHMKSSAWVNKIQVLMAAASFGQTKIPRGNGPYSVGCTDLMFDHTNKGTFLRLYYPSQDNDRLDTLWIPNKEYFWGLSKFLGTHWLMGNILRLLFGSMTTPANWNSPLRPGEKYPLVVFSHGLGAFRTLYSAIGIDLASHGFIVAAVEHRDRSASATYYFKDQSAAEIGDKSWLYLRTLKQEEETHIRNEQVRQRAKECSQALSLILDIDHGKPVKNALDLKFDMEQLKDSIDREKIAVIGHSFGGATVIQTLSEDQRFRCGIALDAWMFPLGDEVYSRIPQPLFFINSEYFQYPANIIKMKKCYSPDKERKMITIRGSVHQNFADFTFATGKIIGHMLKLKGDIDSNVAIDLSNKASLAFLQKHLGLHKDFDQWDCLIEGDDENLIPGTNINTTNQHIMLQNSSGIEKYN
PAFAH1B2 FP inh: inhibitors of human PAFAH1B2; recombinant PAFAH1B2, FP-rhodamine activity probe, fluorescence polarization; inhibition, % at 3.39 µM; 1.2% of 340,000 active; AID 492953;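 active means inhibition above the mean of all tested compounds plus 3 SD, cut at about 24% in these data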;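 further: 0% = enzyme with DMSO and 100% = wells lacking PAFAH1B2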
Target sequence (P68402 whole entry, looked up): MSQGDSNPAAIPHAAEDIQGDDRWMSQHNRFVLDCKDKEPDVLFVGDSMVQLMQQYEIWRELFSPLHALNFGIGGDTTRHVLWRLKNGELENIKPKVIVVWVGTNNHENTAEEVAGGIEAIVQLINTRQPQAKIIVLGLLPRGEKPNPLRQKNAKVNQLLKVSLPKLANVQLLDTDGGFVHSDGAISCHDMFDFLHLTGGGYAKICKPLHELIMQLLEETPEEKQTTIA
PfM18AAP inh: PfM18AAP enzyme inhibition. AID 1822. recombinant PfM18AAP, H-Glu-NHMec fluorogenic cleavage. inhibition, % at 7.35 µM. 1.2% of 290,000 active;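 active means inhibition above the campaign mean inhibition over all tested compounds plus 3 SD, cut at about 28% in these data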;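 further: 0% = plate median of test compound wells and 100% = 2 mM ZnCl2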
The depositor's hits bear a star; . = no result given; ! = not active in a repeat.

SMILES | DSG3 Ab inh | PAFAH1B3 FP inh | PAFAH2 FP inh | pPAFAH FP inh | PAFAH1B2 FP inh | PfM18AAP inh
CN(C)CCN(C)Cc1c2ccccc2c(CN(C)CCN(C)C)c2ccccc12 | 94 | 2 | 12 | 0 | 8 | 29*
CCOc1ccc(-n2c(SCC(=O)N3CCC(C(=O)O)CC3)nc3ccccc3c2=O)cc1 | . | 7 | -3 | 8 | 5 | 0
Cc1nc2ccc(NC(=S)NC3CCCCC3)cc2nc1C | 97 | 12 | 3 | 6 | 5 | 4
CC(C)OP(=O)(c1ccc(N(C)C)cc1)C(O)c1ccc(N(C)C)cc1 (stereo unspecified) | 108 | 5 | -3 | -2 | -2 | 12
CCOc1ccc(N(CC(=O)NCc2ccc(Cl)cc2)S(=O)(=O)c2ccccc2)cc1 | -57* | -7 | -1 | 5 | 6 | -1
COC/C=C/C1=CC2=CC(=O)C(C)(O)C(=O)C2=CO1 (stereo unspecified) | . | . | . | 48* | . | .
Cc1cccc2cc(COC(=O)c3cccc([N+](=O)[O-])c3)c(=O)[nH]c12 | . | . | . | -1 | . | -14
O=S(=O)(NCc1c(Cl)cccc1Oc1ccccc1)c1ccccc1 | 108 | 3 | 10 | 6 | 6 | 4
CC(C)CNC(=O)c1cccc(NC(=O)CSc2ccc(Cl)cc2)c1 | 97 | 7 | -3 | 3 | 30* | 4
COc1ccc(CN2CCC[C@]3(N[C@H](c4ccc(C(F)(F)F)cc4)[C@@H]4C(=O)N(Cc5ccccc5)C(=O)[C@@H]43)C2=O)cc1 | 103 | . | . | . | . | .
Cc1ccccc1C1(O)c2ccccc2-c2ccccc21 | 103 | . | . | . | . | .
CCOc1ccc(OCCC(=O)OCC(=O)NNC(=O)c2ccccc2)cc1 | 97 | 0 | 7 | 28* | 0 | .
Cc1nc2[nH]c(=S)[nH]c2c(=O)[nH]1 | 83 | 8 | 9 | . | 0 | .
S=c1[nH]c(-c2ccccc2)cn1/N=C/c1cccc2ccccc12 | 91 | 18 | -5 | 1 | 7 | 25
O=c1c(Cc2ccc(Cl)cc2)c(O)ccn1Cc1cccc(Cl)c1 | 95 | 6 | 3 | 4 | 12 | 5
Cc1ccc2[nH]c(C(=O)O)c(NC(=O)[C@@H]3C[C@@H]3c3ccccc3)c2c1 | 98 | 3 | 7 | 7 | 31* | -2
COc1ccc(C(=O)c2c[nH]cc2-c2ccccc2)cc1 | 96 | 6 | 3 | 2 | 9 | 3
O=C(Nc1c2c(nn1-c1ccc(F)cc1)CS(=O)C2)c1ccc(S(=O)(=O)N2CCOCC2)cc1 (stereo unspecified) | 95 | 5 | 3 | -4 | 26* | 3
O=C(CSc1nc2ccccc2c(=O)[nH]1)Nc1ccc(C(=O)O)cc1 | . | -3 | 6 | 4 | 1 | -6
O=S(=O)(Nc1ncnc2sc3c(c12)CCC3)c1cc(F)ccc1F | 98 | 6 | 0 | 30* | 3 | 0
COc1ccc(-n2c(NC(=O)c3ccco3)c(C#N)c3nc4ccccc4nc32)cc1 | 98 | 10 | 7 | 15 | 4 | -8
CN1CCN(CCNC(=O)c2ccc3nc(-c4ccc(F)cc4)c(-c4ccc(F)cc4)nc3c2)CC1 | 127 | 2 | -4 | 10 | 28* | 4
Cc1ccc2occ(C3N[C@H](C(=O)O)CS3)c(=O)c2c1 (stereo partly specified) | 97 | -1 | 1 | 3 | -2 | 24
O=C(NNC(=O)c1ccccc1Cl)c1cccs1 | 102 | 7 | -1 | -2 | 2 | -2
Cn1ccn(CCCCCCn2ccn(C)c2=S)c1=S | 101 | . | . | . | . | .
SMILES | DSG3 Ab inh | PAFAH1B3 FP inh | PAFAH2 FP inh | pPAFAH FP inh | PAFAH1B2 FP inh | PfM18AAP inh
COc1cc(N=c2ssnc2Cl)cc(OC)c1 | 62* | 6 | -4 | 4 | -2 | 20
CC(C(=O)Nc1ccc(O)cc1C(=O)O)N1C(=O)/C(=C\c2cccs2)SC1=S (stereo unspecified) | 87 | 8 | 22 | 28* | 8 | 24
CC(C)(C)[C@@H]1C=C(C(=O)O)[C@H](c2ccc(Cl)cc2)N1S(=O)(=O)c1ccccc1 | 110 | 10 | -1 | 5 | 27* | .
C[C@@H]1CN([C@H](C)CO)C(=O)c2cccc(NC(=O)NC3CCCCC3)c2O[C@@H]1CN(C)C(=O)Nc1ccc(C(F)(F)F)cc1 | 108 | 13 | 4 | 7 | 64* | .
Cc1ccc(-c2cc(-c3ccco3)c3c(N)c(C(=O)NN)oc3n2)cc1 | 110 | 13 | 22 | 32* | 5 | 4
CCOc1ccc(S(=O)(=O)N(CC)CC(=O)NCc2cccnc2)cc1 | 107 | 6 | 8 | 3 | 9 | 1
CC(=O)c1cccc(NC(=O)C2CCCN2S(=O)(=O)c2ccccc2C(F)(F)F)c1 (stereo unspecified) | 69* | . | . | . | . | .
C/C(CC(=O)Nc1ccc(N(C)C)cc1)=N\NC(=O)c1ccc(C(C)(C)C)cc1 | 117 | 10 | 37* | 5 | 9 | -10
COc1ccc(/C=C2\CCc3ccccc3C2=O)cc1O | 106 | 8 | 0 | 7 | 7 | 14
CSS(=O)(=O)c1cccc2cccnc12 | 98 | . | . | -4 | . | -211
CC1=NS(=O)(=O)NC(C)(C)C1 | 103 | 6 | 0 | . | 7 | .
CN(C(=O)c1ccccc1C(=O)OCC(=O)Nc1ccc(S(N)(=O)=O)cc1)c1ccccc1 | 96 | 8 | -5 | 4 | 3 | .
CCOC(=O)c1c(NC(=O)CN2CCN(C(=O)c3ccco3)CC2)sc2c1CCCC2 | . | -8 | 6 | 34* | 7 | 1
O=C1OCCC1=CN1CCCCC1 | 99 | . | . | . | . | .
CSCCC(NC(=O)c1ccccc1)C(=O)NCCc1ccc2c(c1)OCCO2 (stereo unspecified) | 113 | -3 | -7 | -6 | -8 | .
CCc1nnc(NC(=O)CSc2nnc3c(n2)[nH]c2ccccc23)s1 | 32* | 4 | 1 | 1 | -3 | -5
c1ccc(N=C2SCCCS2)cc1 | 103 | . | . | . | . | .
CN(CC(=O)Nc1ccc(Cl)c(C(F)(F)F)c1)C(=O)CCCNC(=O)c1ccc(Cl)cc1 | . | 3 | 1 | 31* | 53* | .
CCC(C)C(=O)C(=O)N1CCC(n2nccc2NC(=O)CCOc2ccccc2)CC1 (stereo unspecified) | 106 | . | . | . | . | .
Nc1sc2c(c1C(=O)NC1CC1)CCCC2 | . | 11 | 8 | 5 | 4 | .
CC1CCCN(CC(O)CN2CCN(CC(O)CN3CCCC(C)C3)C(C)C2)C1 (stereo unspecified) | . | 3 | -1 | . | 3 | .
CC1(C)CC(=O)C=C(c2ccc(COC(=O)C(c3ccccc3)c3ccccc3)cc2)C1=O | 104 | . | . | . | . | .
O=[N+]([O-])c1ccc(C=Nc2ccc(Cl)c([N+](=O)[O-])c2)s1 | 104 | 16 | 60* | . | 13 | -3
O=c1c2c(nc3n1CCCCC3)-c1ccccc1CC21CCCC1 | 101 | -1 | -1 | 2 | 28* | 0
O=C(c1ccc(CS(=O)Cc2ccc(Cl)cc2)o1)N1CCN(c2cccc(Cl)c2)CC1 (stereo unspecified) | . | -4 | 6 | 26* | 4 | 1
COc1ccc(N2CCN(CC(=O)Nc3c(C)cccc3C)CC2)cc1 | 110 | . | . | . | . | .
CCN(CC)S(=O)(=O)c1cc(C(=O)OCC(=O)Nc2c(F)cccc2F)ccc1F | 105 | 7 | 29 | 32* | 0 | 0

Compound activity (PubChem)
